Records with an inconclusive call do not appear. The source made the active and inactive calls. Rule for the calls: active = hit-call score of the fitted dose curve at least 0.9, where 1 is the maximum; inconclusive = response in the unintended direction; inactive = score below 0.9.
biological target: human Phosphatase and Tensin Homolog (PTEN), PTEN (gene 5728) (UniProt P60484); test: NVS_ENZ_hPTEN: NovaScreen (NVS) Enzymatic Assay for human Phosphatase and Tensin Homolog (PTEN) (AID 2283203)
Outline: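 Loss of fluorescent product signal after mobility-shift separation reports PTEN activity, recombinant human enzyme, 1 h after compound addition. Single 25 uM duplicate screen, then concentration-response on actives; DMSO baseline.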

Sequence of human Phosphatase and Tensin Homolog (PTEN), PTEN (gene 5728) (P60484 whole entry, looked up): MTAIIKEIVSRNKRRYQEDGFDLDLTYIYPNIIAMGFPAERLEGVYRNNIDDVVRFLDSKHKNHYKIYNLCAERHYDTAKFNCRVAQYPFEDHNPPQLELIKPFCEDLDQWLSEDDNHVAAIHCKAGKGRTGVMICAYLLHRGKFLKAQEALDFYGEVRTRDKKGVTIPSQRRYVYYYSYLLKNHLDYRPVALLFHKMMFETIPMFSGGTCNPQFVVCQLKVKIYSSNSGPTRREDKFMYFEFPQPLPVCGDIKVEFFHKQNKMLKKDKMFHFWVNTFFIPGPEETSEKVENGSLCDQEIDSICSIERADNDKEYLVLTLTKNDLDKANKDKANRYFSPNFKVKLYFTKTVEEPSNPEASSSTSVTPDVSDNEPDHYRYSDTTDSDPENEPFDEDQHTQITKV

| Structure (SMILES) | outcome | AC50 |
| --- | --- | --- |
| CN(CCOc1ccc(CC2SC(=O)NC2=O)cc1)c1ccccn1 (configuration not stated) | inactive | – |
| Cc1ccc(N)c([N+](=O)[O-])c1 | – | 25 µM (active) |
| CCCCCCCCCCc1ccccc1 | inactive | – |
| CCCCCCCCc1ccc(Nc2ccc(CCCCCCCC)cc2)cc1 | inactive | – |
| CCCCCC1=CCCC1=O | – | 16.3 µM (active) |
| C#CC(O)CCC (configuration not stated) | – | 25 µM (active) |
| CCN(CC)CC | – | 3.58 µM (active) |
| Oc1ccc2c(c1)CCC2 | – | 1.62 µM (active) |
| Cc1cccc2c1ccc1ccccc12 | – | 13.8 µM (active) |
| COc1ccc(CCN2CCC(Nc3nc4ccccc4n3Cc3ccc(F)cc3)CC2)cc1 | inactive | – |
| Clc1cc(Cl)c(-c2c(Cl)c(Cl)cc(Cl)c2Cl)cc1Cl | – | 12.5 µM (active) |
| O=C1OC2(c3cc(Br)c(O)c(Br)c3Oc3c2cc(Br)c(O)c3Br)c2c(Cl)c(Cl)c(Cl)c(Cl)c21 | – | 0.851 µM (active) |
| CN(C)C(=S)SC(=S)N(C)C | – | 18.9 µM (active) |
| Cc1ccccc1S(N)(=O)=O | inactive | – |
| C=C(C)CCCC | inactive | – |
| CCCC(C)C=O (configuration not stated) | inactive | – |

| Structure (SMILES) | outcome | AC50 |
| --- | --- | --- |
| Cc1ccc2ncccc2c1 | inactive | – |
| CCCCCCCCCCCCCCCC | inactive | – |
| OCCOCCOCCO | inactive | – |
| N#[N+]c1ccc2c(S(=O)(=O)[O-])cccc2c1O | inactive | – |
| C=CC(=O)OCC(Br)CBr (configuration not stated) | inactive | – |
| O=C1OC2(c3ccc(O)cc3Oc3cc(O)ccc32)c2ccccc21 | inactive | – |
| CCNc1nc(NC(C)(C)C)nc(OC)n1 | inactive | – |
| CC(C)c1ccccc1N | – | 12.4 µM (active) |
| S=c1[nH][nH]c(=S)s1 | – | 2.47 µM (active) |
| CCC(=O)O | inactive | – |
| COc1cccc(OC)c1O | inactive | – |
| CCOC(C=C(C)CCC=C(C)C)OCC | inactive | – |
| NC(=O)c1ccccc1Cl | inactive | – |
| Cc1cncc(C)c1 | inactive | – |
| Nc1ccc(S(=O)(=O)Nc2nccs2)cc1 | inactive | – |

biological target: human Protein Tyrosine Phosphatase Non-receptor Type 2 (PTPN2), PTPN2 (gene 5771) (UniProt P17706); test: NVS_ENZ_hPTPN2: NovaScreen (NVS) Enzymatic Assay for human Protein Tyrosine Phosphatase Non-receptor Type 2 (PTPN2) (AID 2283207)
Outline: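 Activity measured as fluorescence after mobility-shift separation of substrate and product, 1 h after compound. Duplicate single-point 25 uM primary testing, concentration series for actives; inhibition scored as signal loss relative to DMSO baseline.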

Sequence of human Protein Tyrosine Phosphatase Non-receptor Type 2 (PTPN2), PTPN2 (gene 5771) (P17706 whole entry, looked up): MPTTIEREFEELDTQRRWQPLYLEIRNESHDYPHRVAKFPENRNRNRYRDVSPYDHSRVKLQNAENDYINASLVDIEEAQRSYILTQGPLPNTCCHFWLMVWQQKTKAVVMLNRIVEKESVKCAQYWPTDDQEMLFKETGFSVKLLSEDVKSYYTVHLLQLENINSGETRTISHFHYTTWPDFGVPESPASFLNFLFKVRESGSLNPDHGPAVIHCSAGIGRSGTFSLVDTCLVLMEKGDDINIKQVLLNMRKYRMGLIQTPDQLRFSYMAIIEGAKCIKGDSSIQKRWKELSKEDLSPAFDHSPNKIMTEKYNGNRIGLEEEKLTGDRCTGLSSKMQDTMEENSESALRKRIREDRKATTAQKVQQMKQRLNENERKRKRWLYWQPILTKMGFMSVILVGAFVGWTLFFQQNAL

| Structure (SMILES) | outcome |
| --- | --- |
| OC[C@H]1O[C@@H]2O[C@H]3[C@H](O)[C@@H](O)[C@@H](O[C@H]4[C@H](O)[C@@H](O)[C@@H](O[C@H]5[C@H](O)[C@@H](O)[C@@H](O[C@H]6[C@H](O)[C@@H](O)[C@@H](O[C@H]7[C@H](O)[C@@H](O)[C@@H](O[C@H]1[C@H](O)[C@H]2O)O[C@@H]7CO)O[C@@H]6CO)O[C@@H]5CO)O[C@@H]4CO)O[C@@H]3CO | inactive |
| O=C(O)CC(O)C(=O)O (configuration not stated) | inactive |
| COc1nc(C)nc(NC(=O)NS(=O)(=O)c2ccccc2OCCCl)n1 | inactive |

biological target: human Protein Tyrosine Phosphatase Receptor Type C (PTPRC), PTPRC (gene 5788) (UniProt P08575); test: NVS_ENZ_hPTPRC: NovaScreen (NVS) Enzymatic Assay for human Protein Tyrosine Phosphatase Receptor Type C (PTPRC) (AID 2283212)
Outline: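 Absorbance-based phosphatase activity of human PTPRC protein extracted from yeast was measured 1 h post-dosing. Compounds first tested at 25 uM in duplicate, then those passing threshold in singleton concentration series to 50 uM.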

Sequence of human Protein Tyrosine Phosphatase Receptor Type C (PTPRC), PTPRC (gene 5788) (P08575 whole entry, looked up): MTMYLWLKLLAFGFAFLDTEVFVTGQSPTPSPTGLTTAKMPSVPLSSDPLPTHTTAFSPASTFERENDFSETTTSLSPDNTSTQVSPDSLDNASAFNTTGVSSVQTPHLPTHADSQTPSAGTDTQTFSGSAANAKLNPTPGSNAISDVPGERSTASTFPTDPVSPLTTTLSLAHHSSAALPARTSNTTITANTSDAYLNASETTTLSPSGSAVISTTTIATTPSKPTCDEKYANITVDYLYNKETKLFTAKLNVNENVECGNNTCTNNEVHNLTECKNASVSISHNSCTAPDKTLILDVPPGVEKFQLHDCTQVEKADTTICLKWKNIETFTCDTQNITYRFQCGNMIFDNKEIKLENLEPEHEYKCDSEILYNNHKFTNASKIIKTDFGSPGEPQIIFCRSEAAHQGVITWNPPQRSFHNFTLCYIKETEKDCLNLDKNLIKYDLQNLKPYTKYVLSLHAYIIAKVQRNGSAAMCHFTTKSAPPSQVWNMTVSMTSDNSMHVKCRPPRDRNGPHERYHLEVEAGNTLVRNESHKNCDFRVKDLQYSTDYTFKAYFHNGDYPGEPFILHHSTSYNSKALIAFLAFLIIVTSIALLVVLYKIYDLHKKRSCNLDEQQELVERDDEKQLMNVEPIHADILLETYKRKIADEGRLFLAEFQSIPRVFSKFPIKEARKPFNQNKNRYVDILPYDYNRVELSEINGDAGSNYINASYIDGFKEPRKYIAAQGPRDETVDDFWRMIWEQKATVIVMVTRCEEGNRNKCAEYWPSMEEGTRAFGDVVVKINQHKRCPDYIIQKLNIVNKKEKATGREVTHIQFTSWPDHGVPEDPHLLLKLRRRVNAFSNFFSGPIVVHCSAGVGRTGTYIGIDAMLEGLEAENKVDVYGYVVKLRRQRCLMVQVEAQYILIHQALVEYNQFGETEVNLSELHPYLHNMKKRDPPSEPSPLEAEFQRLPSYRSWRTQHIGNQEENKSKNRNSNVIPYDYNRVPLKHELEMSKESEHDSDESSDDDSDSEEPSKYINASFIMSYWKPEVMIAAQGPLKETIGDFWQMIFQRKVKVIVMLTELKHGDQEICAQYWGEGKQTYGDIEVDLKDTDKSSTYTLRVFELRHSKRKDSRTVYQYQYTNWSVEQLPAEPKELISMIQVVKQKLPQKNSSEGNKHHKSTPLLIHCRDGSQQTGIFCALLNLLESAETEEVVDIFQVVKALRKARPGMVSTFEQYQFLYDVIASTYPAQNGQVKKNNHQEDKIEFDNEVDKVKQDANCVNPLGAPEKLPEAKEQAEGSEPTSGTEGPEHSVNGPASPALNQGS

| Structure (SMILES) | AC50 | outcome |
| --- | --- | --- |
| OC12N=C(c3ccccc3)SC1Cc1cc(Cl)ccc12 (configuration not stated) | 21.3 µM (active) | – |
| CCCCCCOCCO | – | inactive |
| CC(C)CCO | – | inactive |
| NC(=O)NN=Cc1ccc([N+](=O)[O-])o1 | 11.3 µM (active) | – |
| CCCCCCC(=O)OCC | – | inactive |

system: rat Monoamine Oxidase, MAO-A, Central (MAOAC), gene 29253; test: NVS_ENZ_rMAOAC: NovaScreen (NVS) Enzymatic Assay for rat Monoamine Oxidase, MAO-A, Central (MAOAC) (AID 2283243);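 note: potency refers to inhibition seen as signal drop below DMSO baseline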
Outline: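 Lysate-based radiometric enzyme assay using rat brain tissue; 1.5 h treatment; 25 uM single-point duplicate screen, concentration-response follow-up; loss of signal versus DMSO.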

| Structure (SMILES) | AC50 | outcome |
| --- | --- | --- |
| CN(CCOc1ccc(CC2SC(=O)NC2=O)cc1)c1ccccn1 (configuration not stated) | 12.9 µM (active) | – |
| Cc1ccc(N)c([N+](=O)[O-])c1 | 8.62 µM (active) | – |
| C#CC(O)CCC (configuration not stated) | – | inactive |

— PubChem BioAssay (EPA / NIEHS)
